Pf apPOL inh: Pf-apPOL DNA polymerase inhibition; actives 0.25% (n = 210,000); AID 1794808; inhibition, % at 10 µM; Recombinant Pf-apPOL, molecular beacon fluorescence, 1.5 h
mHTT-CaM PPI inh: mHTT-calmodulin interaction abrogation. AlphaScreen His-mHTT/GST-CaM binding, luminescence. inhibition, % at 15 µM. actives 3.6% (n = 190,000). P42858;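 note: 0% = both proteins with DMSO and 100% = one protein alone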
Target sequence (P42858 whole entry, looked up, stated change not applied): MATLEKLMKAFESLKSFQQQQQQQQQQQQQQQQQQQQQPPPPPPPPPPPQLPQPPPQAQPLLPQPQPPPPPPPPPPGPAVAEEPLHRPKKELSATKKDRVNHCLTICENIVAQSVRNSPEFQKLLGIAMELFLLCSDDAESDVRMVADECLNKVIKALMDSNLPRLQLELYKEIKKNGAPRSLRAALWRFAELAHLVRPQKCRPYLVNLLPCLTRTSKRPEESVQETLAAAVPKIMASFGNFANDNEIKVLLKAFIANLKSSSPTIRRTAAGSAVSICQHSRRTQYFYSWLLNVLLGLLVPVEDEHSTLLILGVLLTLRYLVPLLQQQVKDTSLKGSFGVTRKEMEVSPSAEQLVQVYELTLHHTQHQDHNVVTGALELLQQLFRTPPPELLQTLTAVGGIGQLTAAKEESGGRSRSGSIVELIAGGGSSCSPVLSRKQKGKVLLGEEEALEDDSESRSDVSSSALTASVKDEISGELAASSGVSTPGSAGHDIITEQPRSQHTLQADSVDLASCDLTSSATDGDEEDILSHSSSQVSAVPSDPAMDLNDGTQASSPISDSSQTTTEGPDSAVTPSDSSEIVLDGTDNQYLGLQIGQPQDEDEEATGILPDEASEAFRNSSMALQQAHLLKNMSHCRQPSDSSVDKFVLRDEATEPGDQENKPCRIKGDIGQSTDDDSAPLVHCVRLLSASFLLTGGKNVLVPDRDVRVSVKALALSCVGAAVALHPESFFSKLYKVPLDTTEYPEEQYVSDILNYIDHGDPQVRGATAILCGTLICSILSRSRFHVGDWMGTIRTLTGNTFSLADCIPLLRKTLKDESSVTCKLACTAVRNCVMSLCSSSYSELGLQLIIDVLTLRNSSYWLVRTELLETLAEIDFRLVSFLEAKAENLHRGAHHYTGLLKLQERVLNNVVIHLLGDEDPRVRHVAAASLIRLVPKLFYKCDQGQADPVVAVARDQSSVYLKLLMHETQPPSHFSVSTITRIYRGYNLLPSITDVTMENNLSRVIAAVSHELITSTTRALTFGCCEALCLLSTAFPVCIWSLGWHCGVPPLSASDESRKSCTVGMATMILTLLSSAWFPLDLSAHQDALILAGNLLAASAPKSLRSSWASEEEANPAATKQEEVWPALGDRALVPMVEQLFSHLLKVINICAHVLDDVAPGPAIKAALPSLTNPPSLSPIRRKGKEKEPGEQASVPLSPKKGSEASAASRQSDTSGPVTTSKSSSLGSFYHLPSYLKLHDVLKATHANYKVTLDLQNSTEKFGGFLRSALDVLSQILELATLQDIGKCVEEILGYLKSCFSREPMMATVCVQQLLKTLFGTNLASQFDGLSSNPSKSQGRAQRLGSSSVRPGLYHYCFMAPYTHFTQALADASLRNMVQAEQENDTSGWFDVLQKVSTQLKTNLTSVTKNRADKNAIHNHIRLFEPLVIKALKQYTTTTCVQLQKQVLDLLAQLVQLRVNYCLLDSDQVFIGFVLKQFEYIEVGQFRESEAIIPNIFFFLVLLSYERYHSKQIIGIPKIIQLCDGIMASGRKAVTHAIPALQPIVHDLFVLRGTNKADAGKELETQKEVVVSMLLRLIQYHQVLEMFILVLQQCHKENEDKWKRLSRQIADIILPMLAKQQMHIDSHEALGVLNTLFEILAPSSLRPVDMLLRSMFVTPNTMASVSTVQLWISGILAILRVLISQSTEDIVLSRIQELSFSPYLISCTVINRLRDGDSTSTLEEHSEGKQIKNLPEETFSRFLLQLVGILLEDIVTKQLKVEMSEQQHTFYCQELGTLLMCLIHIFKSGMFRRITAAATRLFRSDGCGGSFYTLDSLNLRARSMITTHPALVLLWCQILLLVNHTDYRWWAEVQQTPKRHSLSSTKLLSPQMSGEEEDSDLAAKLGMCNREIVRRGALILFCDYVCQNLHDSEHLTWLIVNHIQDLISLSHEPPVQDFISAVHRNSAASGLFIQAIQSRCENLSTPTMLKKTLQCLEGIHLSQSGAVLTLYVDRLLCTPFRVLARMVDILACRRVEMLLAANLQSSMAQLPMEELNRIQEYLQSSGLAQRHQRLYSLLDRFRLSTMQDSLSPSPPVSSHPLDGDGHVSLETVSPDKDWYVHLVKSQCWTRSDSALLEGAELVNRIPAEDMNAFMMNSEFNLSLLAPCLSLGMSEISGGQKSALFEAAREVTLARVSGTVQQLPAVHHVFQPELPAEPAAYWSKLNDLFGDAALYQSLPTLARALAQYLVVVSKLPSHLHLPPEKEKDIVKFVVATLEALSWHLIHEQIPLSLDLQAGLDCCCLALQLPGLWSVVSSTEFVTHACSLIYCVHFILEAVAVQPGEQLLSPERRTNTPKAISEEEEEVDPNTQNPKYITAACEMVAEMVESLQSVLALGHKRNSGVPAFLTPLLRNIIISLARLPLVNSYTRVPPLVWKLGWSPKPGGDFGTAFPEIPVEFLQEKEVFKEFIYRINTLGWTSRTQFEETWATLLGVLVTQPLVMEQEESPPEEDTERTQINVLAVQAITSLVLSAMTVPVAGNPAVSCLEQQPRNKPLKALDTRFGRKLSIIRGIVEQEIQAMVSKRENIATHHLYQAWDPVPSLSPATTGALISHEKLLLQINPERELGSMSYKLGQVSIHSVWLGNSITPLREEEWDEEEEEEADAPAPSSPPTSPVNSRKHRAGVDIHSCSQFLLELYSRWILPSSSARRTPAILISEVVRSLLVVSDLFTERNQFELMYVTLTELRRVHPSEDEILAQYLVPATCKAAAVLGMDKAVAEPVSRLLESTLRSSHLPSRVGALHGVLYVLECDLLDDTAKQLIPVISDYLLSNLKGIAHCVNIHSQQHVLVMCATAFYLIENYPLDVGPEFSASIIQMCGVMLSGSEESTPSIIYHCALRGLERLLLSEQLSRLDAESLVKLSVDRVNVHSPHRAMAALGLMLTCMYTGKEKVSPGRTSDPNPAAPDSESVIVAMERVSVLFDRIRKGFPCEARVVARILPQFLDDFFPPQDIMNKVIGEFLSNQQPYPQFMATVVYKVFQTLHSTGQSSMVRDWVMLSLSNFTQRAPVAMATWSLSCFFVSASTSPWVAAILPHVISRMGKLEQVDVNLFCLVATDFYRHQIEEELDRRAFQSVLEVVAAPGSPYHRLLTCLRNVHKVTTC
The depositor's hits bear a star; / = no result shown. This is a sample that favours compounds with a hit; in the whole collection about 3.6% have one here. Cut-off read from the data, not from the text of the source: active = inhibition above about 50%; inactive = the rest.

SMILES | Pf apPOL inh | mHTT-CaM PPI inh
Oc1ccc(/C=C/c2nc(-c3ccccc3O)n(-c3ccccc3)n2)c(O)c1 | -77 | 96*
Cc1cccc(C2=NN(c3ccc(Br)cc3)[C@@H](C(=O)N3CCOC3=O)[C@@H]2c2ccc(Cl)cc2)c1 | -4 | 80*
COc1ccc(CNCc2ccccc2[N+](=O)[O-])cc1 | -1 | -3
COc1ccc(C2Nc3ccccc3NC3=C2C(=O)CC(c2ccccc2)C3)cc1 (stereo not drawn) | -2 | 26
CC1Cc2c(NC(=O)c3ccc(Br)o3)nn(C)c2NC1=O (stereo not drawn) | 0 | 52*
CC(C)CC(=O)NC(c1ccc2c(c1)OCO2)c1ccc2cccnc2c1O (stereo not drawn) | -4 | 100*
c1ccc(-c2nnc(-c3ccc(-n4ccnc4)nc3)o2)cc1 | 0 | -2
COc1ccc2c(c1)c(=O)c1ccccc1n2CC(=O)Nc1ccccc1C(F)(F)F | 1 | -10
O=C(c1cccc2ccccc12)N1CCN(c2ccc(Nc3ccncc3)nn2)CC1 | 2 | 6
CCOC(=O)CNC(=O)N1CC2CCCN2c2ccccc21 (stereo not drawn) | -3 | 16
COc1ccc(OC)c(NC(=O)c2c(NC(=O)CN3CCOCC3)sc3c2CCC3)c1 | -2 | 7
Cc1ccc(-c2cn3c(CC(=O)NCc4cccs4)csc3n2)cc1 | -21 | 52*
O=C1C(N2CCCN(S(=O)(=O)c3cccc(Cl)c3)CC2)CCN1Cc1ccccc1 (stereo not drawn) | 7 | 13
CC(C)C(=O)NC1CCc2[nH]c3ccc(Br)cc3c2C1 (stereo not drawn) | -9 | 53*
COc1ccc(Cl)cc1Nc1ncnc2sc3c(c12)CCC(C)C3 (stereo not drawn) | 1 | -6
NNc1nccc(Nc2ccccc2C(=O)O)n1 | -4 | 100*
COc1ccc(OC)c(NC(=O)c2ccc(SC)s2)c1 | -3 | /
O=C(Nc1ccc2c(N3CCOCC3)ncnc2c1)c1cccc(F)c1 | 0 | 6
CSc1ccc(/C=C2/N=C(c3ccccc3)OC2=O)cc1 | -3 | 8
Cc1ccc(C(=O)N2CCCC2COc2ccc(C(=O)N3CCOCC3)cc2)cc1 (stereo not drawn) | -3 | 4
Cc1cc(C)n(-c2nc(C)nc(N)n2)n1 | 7 | 1
Cn1nc(C(=O)NCc2ccc(F)cc2)c2c1CCN(C(=O)c1ccccc1F)C2 | -13 | 82*
COc1cccc(NC(=O)N2CCCC2c2nc(-c3cccc(C)c3)no2)c1 (stereo not drawn) | -3 | -4
Cc1ccccc1C(=O)Nc1nnc(C2CC(=O)N(c3ccc(S(C)(=O)=O)cc3)C2)o1 (stereo not drawn) | -1 | 46
O=C(Nc1cc(-c2ccco2)nn1CCO)c1ccc(S(=O)(=O)N2CCOCC2)cc1 | 8 | 26
SMILES | Pf apPOL inh | mHTT-CaM PPI inh
O=C(NCCCc1ccccc1)c1ccc2c(c1)NC(=O)C1CCCN21 (stereo not drawn) | 4 | 67*
CN(C)c1ccc(C(=O)Nc2nnc(-c3ccc(Br)cc3)o2)cc1 | -30 | 60*
O=C(c1cc2ccccc2o1)N1CCN(c2ccc(Cl)cc2[N+](=O)[O-])CC1 | 4 | 57*
Cc1cc(Cl)ccc1NS(=O)(=O)c1ccc2c(c1)-c1oncc1CO2 | -2 | -2
CCN(CC)c1ccc(Nc2nc(-c3ccc(OC)cc3)cs2)cc1 | -2 | 80*
N#CC1=C(N)SC(N)=C(C#N)C1c1ccc(Cl)c(Cl)c1 | -2 | 98*
S=C(Nc1ccccc1)O[C@H]1CCC12CCC(c1ccccc1)CC2 (stereo partly drawn) | -2 | -10
CC1CCN(CC(=O)N2N=C(c3ccc(F)cc3)CC2c2cccn2C)CC1 (stereo not drawn) | -1 | 52*
CCC1=NN(C(=O)c2cccc(C)c2O)C(O)(c2ccc(Br)cc2)C1 (stereo not drawn) | -4 | 87*
O=C(CSc1nnc(-c2ccco2)c(-c2ccco2)n1)Nc1nc2ccccc2s1 | -10 | 47
O=C1C2ON(c3ccccc3)C(c3cc(Br)ccc3O)C2C(=O)N1c1ccccc1Cl (stereo not drawn) | -5 | /
COc1ccc(-c2csc(Nc3ccccc3OC)n2)cc1F | 11 | 43
COc1cccc(N2CC(C(=O)Nc3c(C(N)=O)oc4ccccc34)CC2=O)c1 (stereo not drawn) | -3 | 59*
O=C(Nc1ccccc1)C1CC(=O)N(CCc2c[nH]c3ccc(Cl)cc23)C1 (stereo not drawn) | 3 | 33
CC(=O)Nc1ccc(N=Cc2cc3c(cc2[N+](=O)[O-])OCO3)cc1 | 0 | 44
O=C(CCS(=O)(=O)c1ccccc1)N1CCN(C(=O)C2CC2c2cccs2)CC1 (stereo not drawn) | -5 | -11
CC(=O)N(C)Cc1nn(-c2ccccc2)c2c1CN(Cc1ccccc1F)CC2 | -10 | 68*
Cc1ccc(S(=O)(=O)c2cc3c(=O)n4cc(C)ccc4nc3n(Cc3ccco3)c2=N)cc1 | -3 | 6
Cn1nc(C(=O)NCc2ccc(Cl)cc2)c2c1CCN(C(=O)c1cccc(F)c1)C2 | 2 | 31
Cc1ccc(-n2nc3c(c2NC(=O)c2ccc(Br)o2)CSC3)cc1 | -6 | 47
O=C1CC(c2cccs2)CC2=C1C(c1ccc(Cl)c(Cl)c1)Nc1ccccc1N2 (stereo not drawn) | -3 | 77*
O=C(Nc1ccc(N2CCCCC2)cc1)c1ccccc1 | -19 | /
CCn1ccc2oc(C)c(C(=O)N3CCN(c4ccc(Cl)cc4)CC3)c2c1=O | -5 | 37
